Screens from PubChem.
BAZ2B inh = blocks human BAZ2B; Q9UIF8; AlphaScreen BAZ2B-H3K14Ac peptide displacement; Potency, µM (series often up to 114 µM), actives largely listed as inhibitors; 4.4% of 360,000 active; also: nearly all actives have a fitted effect of over 60% in size
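In this displacement format the biotinylated H3(5-23) peptide acetylated at Lys14 serves as ligand at 50 nM, with BAZ2B at 50 nM in PBS pH 7.4 containing 0.01% Tween-20. Donor and acceptor beads are 10 ug/mL final.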
HP1b binding inh = blocks HP1-beta chromodomain binding to methylated histone tails. P83916. AID 540317. Potency, µM (series often up to 114 µM), hits mostly inhibitors. AlphaScreen HP1-beta / biotin-H3K9me3 peptide binding. 0.56% of 390,000 active; also: nearly all actives have a fitted effect of over 70% in size
Target sequence (P83916 whole entry, looked up): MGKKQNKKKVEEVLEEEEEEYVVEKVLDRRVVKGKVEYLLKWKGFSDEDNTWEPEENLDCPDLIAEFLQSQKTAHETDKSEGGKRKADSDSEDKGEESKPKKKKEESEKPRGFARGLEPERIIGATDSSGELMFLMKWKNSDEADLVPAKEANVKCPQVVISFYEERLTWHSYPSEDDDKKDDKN
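AlphaScreen: HP1-beta (50 nM) preformed 30 min with biotin-H3(1-18)K9me3 peptide (50 nM) in PBS pH 7.4, 0.01% Tween-20. Compound added for 30 min at RT, then streptavidin donor/nickel chelate acceptor beads (10 ug/mL) for 30 min.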
JMJD2A Tudor inh = inhibitors of human JMJD2A Tudor domain; O75164; AlphaScreen JMJD2A-Tudor / H3K4me3 peptide binding; Potency, µM (titrated, usually from 114 µM), usual class: inhibitors; 4.4% of 390,000 active; AID 504339; also: nearly all actives have a fitted effect of over 50% in size
G9a inh = inhibitors of human histone lysine methyltransferase G9a; Q96KQ7; 8.8% of 350,000 active; G9a H3K9 monomethylation, AlphaScreen, 2 h; Potency, µM (doses to about 102 µM), most hits filed as inhibitors; also: nearly all actives have a fitted effect of over 75% in size
Target sequence (Q96KQ7 913-1193 limits assumed): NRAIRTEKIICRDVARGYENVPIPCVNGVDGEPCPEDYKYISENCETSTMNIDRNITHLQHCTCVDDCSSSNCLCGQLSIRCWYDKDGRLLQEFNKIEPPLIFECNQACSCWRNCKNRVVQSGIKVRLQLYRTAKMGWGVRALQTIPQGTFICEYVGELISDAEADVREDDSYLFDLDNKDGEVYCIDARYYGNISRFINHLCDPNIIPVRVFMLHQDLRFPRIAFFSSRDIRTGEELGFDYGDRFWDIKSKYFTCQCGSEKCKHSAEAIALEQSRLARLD
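Readings reflect AlphaScreen signal from monomethyl-H3K9 antibody detection. HMT at 20 nM; substrate b-H3K9 500 nM; cofactor SAM 20 uM; 2 h RT reaction; compounds tested as titrations in qHTS with 15 min preincubation.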
L3MBTL1 inh = L3MBTL1 (human) inhibition; Q9Y468; 0.66% of 230,000 active; AID 485360; Potency, µM (doses to about 57.1 µM), actives largely listed as inhibitors; AlphaScreen L3MBTL1–H3K9me1 peptide binding; also: nearly all actives have a fitted effect of over 60% in size
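AlphaScreen assay: L3MBTL1 (50 nM final) was preincubated 30 min at room temperature with biotinylated H3(1-15)K9me1 peptide (75 nM final), then 30 min with library compounds; streptavidin donor and nickel chelate acceptor beads (10 ug/mL final) added, 30 min dark.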
Large screens that a line does not name were inactive. Sampled rows, rich in hits. Any-hit rate of the full collection: about 11%. Calls follow the shape of the dose curve; as a rule, active = well fitted inhibition curve with a large enough effect; inconclusive = small, poorly fitted or top-dose-only effect; inactive = no such curve, though single readings can be large or run the other way.

CCc1ccccc1NC(=O)c1noc2c1CC(C(C)(C)C)CC2 (configuration not stated)	none (no result: L3MBTL1 inh)
CC1=NN(c2ccccc2)C(=O)C1	none
CC1CCN(S(=O)(=O)c2ccc(C(=O)Nc3nnc(C4CC4)o3)cc2)CC1	BAZ2B inh 50µM (no result: L3MBTL1 inh)
Cc1cc(C)c(NC(=O)CSc2nc3ccccc3nc2N2CCCCC2)c(C)c1	none (no result: L3MBTL1 inh)
N#CC1=C2SCN(C3CCCCC3)CN2C(=O)CC1c1ccc(Br)cc1 (configuration not stated)	HP1b binding inh inconclusive, JMJD2A Tudor inh 16µM, G9a inh 2.8µM (no result: BAZ2B inh, L3MBTL1 inh)
COc1ccc(N(CC(=O)N2CCN(C)CC2)S(=O)(=O)c2ccccc2)cc1	none (no result: L3MBTL1 inh)
OCC[C@@H]1C[C@@H](O)[C@H](O)[C@@]2(Cc3ccccc3O2)O1	G9a inh 16µM
CCN(c1ccccc1C)S(=O)(=O)c1nnc(NC(=O)c2ccc(OC)c(OC)c2)s1	none (no result: L3MBTL1 inh)
COc1ccccc1NC(=O)c1ccc(N2CC3CC(C2)c2cccc(=O)n2C3)c(NC(=O)c2ccncc2)c1 (configuration not stated)	G9a inh 16µM (no result: L3MBTL1 inh)
COc1ccc(-c2ccc(SCC(=O)NC3CCCCC3)nn2)cc1OC	none (no result: L3MBTL1 inh)
O=C(/C=C\NCC(=O)c1ccccc1)c1ccc2ccccc2c1	JMJD2A Tudor inh inconclusive, G9a inh 7.94µM
CCOC(=O)C1CCCN(Cc2cn3c(-c4cccc(Br)c4)nnc3s2)C1 (configuration not stated)	BAZ2B inh inconclusive (no result: L3MBTL1 inh)
COc1cccc(CNS(=O)(=O)c2cc3[nH]c(=O)c(=O)[nH]c3cc2C)c1	none (no result: L3MBTL1 inh)
O=C(c1nnsc1S(=O)c1ccc(Cl)cc1)N1CCOCC1 (configuration not stated)	HP1b binding inh inconclusive, JMJD2A Tudor inh 7.1µM, G9a inh 32µM
Cc1ccc(C(C)C)c(OCCn2ccnc2C)c1	BAZ2B inh 50µM, HP1b binding inh inconclusive, JMJD2A Tudor inh 1.3µM, G9a inh 10µM
Cc1cc2ccccn2c1C(=O)c1ccc([N+](=O)[O-])o1	BAZ2B inh 10µM, JMJD2A Tudor inh inconclusive, G9a inh inconclusive
CCOC(=O)Cc1csc(NC(=O)CSc2nc(C)cc(C)n2)n1	none (no result: BAZ2B inh, G9a inh)
CCOC(=O)Cc1csc(NC(=O)Cc2cccs2)n1	BAZ2B inh 50.1µM, JMJD2A Tudor inh 44.7µM, L3MBTL1 inh inconclusive
Cc1ccc(N2NC(=O)/C(=C\c3cc4c(cc3[N+](=O)[O-])OCO4)C2=O)cc1C	BAZ2B inh 45µM, HP1b binding inh inconclusive, JMJD2A Tudor inh inconclusive, G9a inh 25µM
Cc1onc(-c2ccccc2)c1C(O)c1ccc(F)cc1 (configuration not stated)	none (no result: L3MBTL1 inh)
C/C(=C/c1oc2ccc(O)cc2c1[N+](=O)[O-])N(C)C	BAZ2B inh inconclusive, G9a inh 79.4µM (no result: L3MBTL1 inh)
COc1ccc(Cl)cc1Nc1nnc(-c2ccncc2)s1	BAZ2B inh inconclusive, JMJD2A Tudor inh inconclusive (no result: L3MBTL1 inh)
CC(=O)Nc1ccc(NC(=O)CSc2ncnc3sc(C)c(C)c23)cc1	none (no result: L3MBTL1 inh)
CCOC(=O)c1cc(S(=O)(=O)N2CCN(c3ccccc3F)CC2)[nH]n1	BAZ2B inh inconclusive, G9a inh 15.8µM (no result: L3MBTL1 inh)
Cc1ccc(NC(=O)CN2C(=O)S/C(=C\c3cc(C)n(-c4cccc(C(=O)O)c4)c3C)C2=O)cc1	BAZ2B inh 45µM, JMJD2A Tudor inh 56µM (no result: G9a inh)
COc1ccccc1C(CNC(=O)c1ccc(-c2ccccc2Cl)o1)N1CCCC1 (configuration not stated)	JMJD2A Tudor inh inconclusive
C=CCN1C(c2ccc(Br)cc2)=CS/C1=C(/C#N)c1nnc(N2CCOCC2)n1-c1ccccc1	BAZ2B inh inconclusive, HP1b binding inh inconclusive, JMJD2A Tudor inh inconclusive, G9a inh inconclusive
CC1(C)CC(NS(=O)(=O)c2ccc(S(N)(=O)=O)cc2)CC(C)(C)N1	none (no result: HP1b binding inh, JMJD2A Tudor inh, L3MBTL1 inh)
Cc1cc2ccccc2cc1CN1CCCCC1	none
CCC1(c2ccc(F)cc2)NC(=O)N(CC(=O)c2cc(C)n(C3CC3)c2C)C1=O (configuration not stated)	G9a inh 50µM
C=CCc1cccc2cc(C(=O)Nc3ccc(F)cc3)c(=O)oc12	none
CCc1nnc(NC(=O)CSc2nnc3nc(C)cc(C)n23)s1	none (no result: L3MBTL1 inh)
Cc1ccccc1N(C)C(=O)c1noc2c1COc1ccccc1-2	none (no result: L3MBTL1 inh)
Cc1cc(=O)[nH]c(N/N=C/c2c(F)c(F)c(F)c(F)c2F)n1	BAZ2B inh inconclusive (no result: L3MBTL1 inh)
O=C(Nc1cc(S(=O)(=O)Nc2ccc(Cl)cc2)ccc1N1CCCCC1)c1ccc(F)cc1Cl	HP1b binding inh inconclusive, G9a inh 10µM
Cc1ccc(N2CC(C(=O)Nc3nnc(SCC(=O)N4CCOCC4)s3)CC2=O)cc1 (configuration not stated)	G9a inh 45µM (no result: L3MBTL1 inh)
Oc1c(CN2CCCCC2)ccc2cccnc12	JMJD2A Tudor inh 20µM (no result: BAZ2B inh, G9a inh, L3MBTL1 inh)
CC(C)c1cccc(OCCN2CCCC2)c1	BAZ2B inh inconclusive, HP1b binding inh inconclusive, JMJD2A Tudor inh 35µM, G9a inh 32µM
O=[N+]([O-])c1ccc(-c2nc(-c3cccs3)c(-c3cccs3)[nH]2)cc1	HP1b binding inh inconclusive, JMJD2A Tudor inh 20µM, L3MBTL1 inh inconclusive (no result: G9a inh)
C=CCCCCCCCCC(=O)OC	none (no result: BAZ2B inh, HP1b binding inh, JMJD2A Tudor inh, L3MBTL1 inh)
COc1cccc(C(=O)N2CCOCC2)c1	L3MBTL1 inh inconclusive
CCOC(=O)Cn1c(=O)n(CC2CCCO2)c2nc(-c3ccc(CC)cc3)nc(C(N)=O)c21 (configuration not stated)	none (no result: L3MBTL1 inh)
C/C(Cl)=C\Cn1c(O)c(N=NC(N)=S)c2cc(Br)ccc21	BAZ2B inh 10µM, HP1b binding inh inconclusive, JMJD2A Tudor inh 45µM (no result: G9a inh)
COc1ccc(C2/C(=C(/O)c3ccc(F)cc3)C(=O)C(=O)N2c2ccccn2)cc1OC (configuration not stated)	JMJD2A Tudor inh 18µM
COc1ccccc1CN1C[C@@H]2C[C@@H](c3[nH]c4c(C)cccc4c3C)N3CCC[C@@]23C1=O	BAZ2B inh inconclusive, G9a inh 45µM
CCOC(=O)C1CCCN(Cc2nc(N)nc(Nc3ccc(Cl)cc3)n2)C1 (configuration not stated)	BAZ2B inh 50.1µM, G9a inh inconclusive (no result: L3MBTL1 inh)
Cn1cc(Cl)c(-c2n[nH]c(=S)n2-c2ccccc2)n1	JMJD2A Tudor inh 6.3µM, G9a inh 8.9µM
COc1ccc(CNC(=O)c2cc3c(=O)oc4ccc(C)cc4c3s2)c(OC)c1	none (no result: L3MBTL1 inh)
O=C1CN=C(Nc2ccccc2)N1Cc1cccs1	G9a inh 79.4µM
Cc1sc2ccccc2[n+]1CC(=O)c1ccccc1	BAZ2B inh inconclusive, JMJD2A Tudor inh inconclusive, G9a inh 10µM
